The values that follow come from publication PMC7862700, “An all-to-all approach to the identification of sequence-specific readers for epigenetic DNA modifications on cytosine”.

Common to all, as to test: DAPPL (digital affinity profiling via proximity ligation, sequencing); 10 mM Tris-HCl pH 7.5, 50 mM NaCl, 1 mM DTT, 4% glycerol, room temperature, 30 min; GST-TFs on glutathione beads, 16-mer random dsDNA library, 0.1% formaldehyde crosslink after washing; high values mean tight binding
One assay deals with T1, FLI1 (Homo sapiens, UniProt Q01543 1-452).
T1 sequence: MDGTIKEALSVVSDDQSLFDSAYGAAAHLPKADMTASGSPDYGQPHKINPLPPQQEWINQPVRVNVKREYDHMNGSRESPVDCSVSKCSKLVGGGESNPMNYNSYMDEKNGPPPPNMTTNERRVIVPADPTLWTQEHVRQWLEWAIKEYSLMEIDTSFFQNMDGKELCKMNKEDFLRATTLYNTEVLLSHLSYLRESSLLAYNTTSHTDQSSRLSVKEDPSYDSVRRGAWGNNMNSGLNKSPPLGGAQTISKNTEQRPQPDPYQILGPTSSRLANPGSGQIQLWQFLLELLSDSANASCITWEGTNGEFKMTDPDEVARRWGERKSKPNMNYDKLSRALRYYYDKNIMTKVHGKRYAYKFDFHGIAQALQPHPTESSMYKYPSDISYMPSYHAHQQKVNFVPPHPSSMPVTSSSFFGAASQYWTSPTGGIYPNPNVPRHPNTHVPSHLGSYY
As to conditions: protein: recombinant; tags: N-terminal GST; dsDNA, one strand shown. Put shortly:
(§1)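 Sequencing on an Illumina NextSeq500 followed washing, crosslinking with 0.1% formaldehyde, proximity ligation (BsaI/T4 ligase, 1 h, 37 °C) and PCR amplification of pools that had been incubated for 30 min at room temperature with 200 nmole of a random double-stranded 16-mer DNA library in Tris/NaCl/DTT/glycerol buffer. Each pool held DNA-barcoded human transcription factors, expressed in yeast as GST fusions and captured on glutathione beads, plus a tag-only sample. Binding signal is a hexamer's read frequency for a factor divided by its frequency in the tag-only sample.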

The target in the next assay is T2, ELK1 (Homo sapiens, UniProt P19419 1-428).
T2 sequence: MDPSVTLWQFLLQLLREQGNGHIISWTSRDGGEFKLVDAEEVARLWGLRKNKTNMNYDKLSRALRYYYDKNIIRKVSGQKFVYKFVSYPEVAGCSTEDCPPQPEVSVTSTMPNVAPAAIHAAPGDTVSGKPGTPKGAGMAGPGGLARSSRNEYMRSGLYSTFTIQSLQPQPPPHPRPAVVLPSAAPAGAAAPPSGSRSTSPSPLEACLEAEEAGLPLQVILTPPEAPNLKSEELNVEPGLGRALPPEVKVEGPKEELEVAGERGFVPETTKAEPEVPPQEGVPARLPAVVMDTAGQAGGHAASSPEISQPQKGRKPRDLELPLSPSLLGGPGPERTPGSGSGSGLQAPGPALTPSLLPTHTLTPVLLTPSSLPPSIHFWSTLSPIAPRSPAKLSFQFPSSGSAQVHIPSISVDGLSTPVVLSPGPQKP
As to conditions: protein: recombinant; tags: N-terminal GST; dsDNA, one strand shown. Put shortly:
as §1

A further assay deals with T3, GABPA (Homo sapiens, UniProt Q06546 1-454).
T3 sequence: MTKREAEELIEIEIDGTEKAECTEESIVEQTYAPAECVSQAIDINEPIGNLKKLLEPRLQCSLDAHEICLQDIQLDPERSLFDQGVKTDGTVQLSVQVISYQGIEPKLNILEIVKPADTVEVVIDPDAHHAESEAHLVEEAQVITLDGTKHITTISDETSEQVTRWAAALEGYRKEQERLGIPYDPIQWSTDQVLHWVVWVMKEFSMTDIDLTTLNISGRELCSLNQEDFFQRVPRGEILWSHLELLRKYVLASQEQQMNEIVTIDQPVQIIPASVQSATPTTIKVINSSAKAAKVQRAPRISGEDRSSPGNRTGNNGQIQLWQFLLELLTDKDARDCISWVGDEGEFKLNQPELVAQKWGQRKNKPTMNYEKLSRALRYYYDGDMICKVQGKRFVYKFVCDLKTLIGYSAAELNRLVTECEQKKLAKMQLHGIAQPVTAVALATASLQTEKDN
To be noted: protein: recombinant; tags: N-terminal GST; dsDNA, one strand shown. Put shortly:
as §1

The target in another assay is T4, ERG (Homo sapiens, UniProt P11308 1-479).
T4 sequence: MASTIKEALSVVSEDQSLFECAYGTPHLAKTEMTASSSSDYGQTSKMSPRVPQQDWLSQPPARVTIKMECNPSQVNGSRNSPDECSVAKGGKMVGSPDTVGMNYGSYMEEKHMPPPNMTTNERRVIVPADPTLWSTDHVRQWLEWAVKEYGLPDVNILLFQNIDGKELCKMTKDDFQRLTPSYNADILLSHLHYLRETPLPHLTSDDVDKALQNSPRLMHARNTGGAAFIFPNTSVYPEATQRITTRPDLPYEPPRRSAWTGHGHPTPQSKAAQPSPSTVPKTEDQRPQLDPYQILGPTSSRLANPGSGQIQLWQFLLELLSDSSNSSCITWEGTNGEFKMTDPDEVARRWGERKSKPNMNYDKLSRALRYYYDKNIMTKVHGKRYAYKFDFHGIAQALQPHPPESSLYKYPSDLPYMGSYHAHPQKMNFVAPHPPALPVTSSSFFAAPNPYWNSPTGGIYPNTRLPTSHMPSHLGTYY
To be noted: protein: recombinant; tags: N-terminal GST; dsDNA, one strand shown. Put shortly:
as §1

In another assay the target is ELF1 (Homo sapiens, UniProt P32519 1-619). As to conditions: protein: recombinant; tags: N-terminal GST; dsDNA, one strand shown. Put shortly:
as §1

The next assay has as its target T5, EHF (Homo sapiens, UniProt Q9NZC4 1-300).
T5 sequence: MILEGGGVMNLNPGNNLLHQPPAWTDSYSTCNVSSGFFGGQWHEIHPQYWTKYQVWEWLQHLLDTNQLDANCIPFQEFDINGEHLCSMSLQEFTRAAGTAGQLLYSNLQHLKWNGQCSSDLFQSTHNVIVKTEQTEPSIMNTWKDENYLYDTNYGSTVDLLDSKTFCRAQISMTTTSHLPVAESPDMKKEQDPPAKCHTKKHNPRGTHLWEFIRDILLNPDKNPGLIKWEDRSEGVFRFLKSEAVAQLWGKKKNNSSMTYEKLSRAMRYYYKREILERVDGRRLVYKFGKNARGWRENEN
To be noted: protein: recombinant; tags: N-terminal GST; dsDNA, one strand shown. Put shortly: as §1

Another assay concerns the target SPI1 (Homo sapiens, UniProt P17947 1-270). As to conditions: protein: recombinant; tags: N-terminal GST; dsDNA, one strand shown. Put shortly:
as §1

The next assay has as its target SPIB (Homo sapiens, UniProt Q01892 1-262). To be noted: protein: recombinant; tags: N-terminal GST; dsDNA, one strand shown. Put shortly: as §1
For a further assay, the target named is T6, ELK3 (Homo sapiens, UniProt P41970 1-407).
T6 sequence: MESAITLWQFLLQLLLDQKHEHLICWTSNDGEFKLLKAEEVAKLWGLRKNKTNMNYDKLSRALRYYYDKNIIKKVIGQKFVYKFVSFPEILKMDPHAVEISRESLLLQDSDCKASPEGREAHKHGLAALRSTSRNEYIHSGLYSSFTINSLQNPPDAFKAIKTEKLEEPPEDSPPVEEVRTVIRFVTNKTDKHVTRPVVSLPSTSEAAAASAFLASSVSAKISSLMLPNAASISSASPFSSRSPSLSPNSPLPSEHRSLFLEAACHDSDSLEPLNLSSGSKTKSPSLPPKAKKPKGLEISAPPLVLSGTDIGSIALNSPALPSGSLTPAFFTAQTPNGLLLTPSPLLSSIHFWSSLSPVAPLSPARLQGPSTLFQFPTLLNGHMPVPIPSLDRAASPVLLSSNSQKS
To be noted: protein: recombinant; tags: N-terminal GST; dsDNA, one strand shown. Put shortly:
as §1

For the next assay, the target named is T7, FEV (Homo sapiens, UniProt Q99581 1-238).
T7 sequence: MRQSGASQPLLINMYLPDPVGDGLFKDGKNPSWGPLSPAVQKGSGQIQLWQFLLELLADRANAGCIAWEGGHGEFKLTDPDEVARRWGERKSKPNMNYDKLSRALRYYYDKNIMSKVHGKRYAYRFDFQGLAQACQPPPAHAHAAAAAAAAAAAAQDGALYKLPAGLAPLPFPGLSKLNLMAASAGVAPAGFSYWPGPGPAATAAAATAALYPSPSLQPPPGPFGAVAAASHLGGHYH
To be noted: protein: recombinant; tags: N-terminal GST; dsDNA, one strand shown. Put shortly: as §1

For the next assay, the target named is ETV5 (Homo sapiens, UniProt P41161 1-510). To be noted: protein: recombinant; tags: N-terminal GST; dsDNA, one strand shown. Put shortly:
as §1

The target of a further assay is HSF1 (Homo sapiens, UniProt Q00613 1-529). To be noted: protein: recombinant; tags: N-terminal GST; chain copies: 3; dsDNA, one strand shown. Put shortly: as §1
In another assay the target is T8, SPIC (Homo sapiens, UniProt Q8N5J4 1-248).
T8 sequence: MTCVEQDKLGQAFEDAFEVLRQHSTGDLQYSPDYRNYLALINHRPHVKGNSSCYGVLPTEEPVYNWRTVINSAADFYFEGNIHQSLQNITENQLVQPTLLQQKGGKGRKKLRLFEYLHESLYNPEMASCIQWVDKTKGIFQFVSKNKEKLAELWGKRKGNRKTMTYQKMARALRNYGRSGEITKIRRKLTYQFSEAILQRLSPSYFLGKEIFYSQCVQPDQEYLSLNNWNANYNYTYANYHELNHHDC
To be noted: protein: recombinant; tags: N-terminal GST; dsDNA, one strand shown. Put shortly: as §1

Another assay concerns the target ELF4 (Homo sapiens, UniProt Q99607 1-663). As to conditions: protein: recombinant; tags: N-terminal GST; dsDNA, one strand shown. Put shortly:
as §1

The next assay addresses T9, ELK4 (Homo sapiens, UniProt P28324-2 1-405).
T9 sequence: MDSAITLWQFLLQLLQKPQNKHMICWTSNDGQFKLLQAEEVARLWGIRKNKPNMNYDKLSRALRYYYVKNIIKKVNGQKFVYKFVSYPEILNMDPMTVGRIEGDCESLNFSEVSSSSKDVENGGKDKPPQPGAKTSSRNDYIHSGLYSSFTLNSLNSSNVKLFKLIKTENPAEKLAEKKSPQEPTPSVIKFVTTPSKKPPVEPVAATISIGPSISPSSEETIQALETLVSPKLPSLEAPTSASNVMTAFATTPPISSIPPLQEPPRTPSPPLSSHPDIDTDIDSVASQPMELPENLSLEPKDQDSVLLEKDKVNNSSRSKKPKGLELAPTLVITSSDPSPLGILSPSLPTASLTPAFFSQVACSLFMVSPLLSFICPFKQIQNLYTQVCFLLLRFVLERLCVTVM
As to conditions: protein: recombinant; tags: N-terminal GST; dsDNA, one strand shown. Put shortly:
as §1

The next assay addresses T10, ETV2 (Homo sapiens, UniProt O00321 1-342).
T10 sequence: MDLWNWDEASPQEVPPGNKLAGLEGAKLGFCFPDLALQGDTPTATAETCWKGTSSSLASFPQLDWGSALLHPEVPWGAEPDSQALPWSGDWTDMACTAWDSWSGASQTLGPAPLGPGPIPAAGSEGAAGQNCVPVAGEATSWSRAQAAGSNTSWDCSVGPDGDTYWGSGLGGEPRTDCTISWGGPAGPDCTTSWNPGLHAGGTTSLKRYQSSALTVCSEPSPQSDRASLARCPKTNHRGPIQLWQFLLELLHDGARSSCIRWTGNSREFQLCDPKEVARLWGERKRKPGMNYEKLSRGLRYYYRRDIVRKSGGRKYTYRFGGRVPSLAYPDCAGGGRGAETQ
As to conditions: protein: recombinant; tags: N-terminal GST; dsDNA, one strand shown. Put shortly:
as §1

Another assay deals with T11, ELF3 (Homo sapiens, UniProt P78545 1-371).
T11 sequence: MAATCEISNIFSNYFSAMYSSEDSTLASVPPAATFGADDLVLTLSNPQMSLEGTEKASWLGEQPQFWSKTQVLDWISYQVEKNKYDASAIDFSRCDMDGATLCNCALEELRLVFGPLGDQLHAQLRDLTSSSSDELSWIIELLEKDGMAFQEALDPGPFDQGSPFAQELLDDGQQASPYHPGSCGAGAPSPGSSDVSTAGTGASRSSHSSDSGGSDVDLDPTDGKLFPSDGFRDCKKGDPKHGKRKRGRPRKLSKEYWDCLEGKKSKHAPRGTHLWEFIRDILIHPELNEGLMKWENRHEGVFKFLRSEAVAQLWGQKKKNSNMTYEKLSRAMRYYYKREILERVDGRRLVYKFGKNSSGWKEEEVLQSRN
As to conditions: protein: recombinant; tags: N-terminal GST; dsDNA, one strand shown. Put shortly: as §1

The target in another assay is ETV1 (Homo sapiens, UniProt P50549 1-477). To be noted: protein: recombinant; tags: N-terminal GST; dsDNA, one strand shown. Put shortly: as §1
ETV1, sequence (P50549 whole entry): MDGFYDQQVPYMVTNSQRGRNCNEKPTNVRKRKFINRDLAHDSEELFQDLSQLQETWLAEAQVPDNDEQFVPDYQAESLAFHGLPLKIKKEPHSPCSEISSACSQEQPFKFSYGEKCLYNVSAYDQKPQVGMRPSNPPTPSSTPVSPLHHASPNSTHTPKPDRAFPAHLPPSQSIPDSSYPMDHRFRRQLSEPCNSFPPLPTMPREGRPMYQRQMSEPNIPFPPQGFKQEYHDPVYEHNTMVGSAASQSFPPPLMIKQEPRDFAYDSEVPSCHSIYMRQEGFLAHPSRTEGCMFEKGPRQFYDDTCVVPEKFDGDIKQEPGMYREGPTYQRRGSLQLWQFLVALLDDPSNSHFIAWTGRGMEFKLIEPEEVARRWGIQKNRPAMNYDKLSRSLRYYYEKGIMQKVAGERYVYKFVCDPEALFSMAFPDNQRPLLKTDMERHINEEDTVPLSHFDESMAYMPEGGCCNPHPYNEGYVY

ELF1, sequence (P32519 whole entry): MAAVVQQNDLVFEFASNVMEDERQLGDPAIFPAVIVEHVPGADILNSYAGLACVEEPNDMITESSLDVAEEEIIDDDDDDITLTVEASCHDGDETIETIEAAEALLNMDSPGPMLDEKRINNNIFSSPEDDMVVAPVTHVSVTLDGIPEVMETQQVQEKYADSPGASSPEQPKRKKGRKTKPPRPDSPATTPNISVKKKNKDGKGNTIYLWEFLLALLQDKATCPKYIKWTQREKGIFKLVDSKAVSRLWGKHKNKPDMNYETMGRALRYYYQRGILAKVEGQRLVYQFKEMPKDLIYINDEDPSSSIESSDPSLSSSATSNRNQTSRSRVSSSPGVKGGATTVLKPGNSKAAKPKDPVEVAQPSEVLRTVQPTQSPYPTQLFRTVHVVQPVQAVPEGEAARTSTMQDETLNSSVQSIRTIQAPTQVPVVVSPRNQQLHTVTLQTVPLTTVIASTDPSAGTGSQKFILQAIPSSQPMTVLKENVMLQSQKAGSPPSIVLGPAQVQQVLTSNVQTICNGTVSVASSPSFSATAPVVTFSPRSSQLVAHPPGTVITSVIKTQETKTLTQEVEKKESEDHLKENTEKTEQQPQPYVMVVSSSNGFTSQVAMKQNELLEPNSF
ELF4, sequence (Q99607 whole entry): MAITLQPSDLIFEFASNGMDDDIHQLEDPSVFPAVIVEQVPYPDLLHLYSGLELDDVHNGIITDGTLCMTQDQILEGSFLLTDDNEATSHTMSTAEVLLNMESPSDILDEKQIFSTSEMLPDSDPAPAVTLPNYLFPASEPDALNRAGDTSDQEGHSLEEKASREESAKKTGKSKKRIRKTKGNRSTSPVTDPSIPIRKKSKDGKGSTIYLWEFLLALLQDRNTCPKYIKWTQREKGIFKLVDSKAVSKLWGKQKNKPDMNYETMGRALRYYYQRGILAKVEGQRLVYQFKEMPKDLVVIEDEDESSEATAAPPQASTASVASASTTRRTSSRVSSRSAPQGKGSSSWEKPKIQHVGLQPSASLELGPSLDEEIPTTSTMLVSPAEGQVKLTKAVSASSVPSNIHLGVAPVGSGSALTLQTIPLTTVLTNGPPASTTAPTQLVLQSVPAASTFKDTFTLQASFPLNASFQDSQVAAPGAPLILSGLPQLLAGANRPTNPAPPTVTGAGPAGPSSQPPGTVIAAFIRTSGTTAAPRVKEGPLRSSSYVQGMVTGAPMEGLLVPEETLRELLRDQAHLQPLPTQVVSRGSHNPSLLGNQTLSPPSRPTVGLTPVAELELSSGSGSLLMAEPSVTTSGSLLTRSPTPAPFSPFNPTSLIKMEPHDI
SPIB, sequence (Q01892 whole entry): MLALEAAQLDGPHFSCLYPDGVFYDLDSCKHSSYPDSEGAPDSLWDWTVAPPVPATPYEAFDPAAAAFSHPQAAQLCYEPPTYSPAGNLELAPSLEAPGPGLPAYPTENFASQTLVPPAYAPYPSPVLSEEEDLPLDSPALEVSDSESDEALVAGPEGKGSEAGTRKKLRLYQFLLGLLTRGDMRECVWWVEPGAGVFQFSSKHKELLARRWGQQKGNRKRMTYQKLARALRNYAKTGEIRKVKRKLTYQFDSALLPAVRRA
HSF1, sequence (Q00613 whole entry): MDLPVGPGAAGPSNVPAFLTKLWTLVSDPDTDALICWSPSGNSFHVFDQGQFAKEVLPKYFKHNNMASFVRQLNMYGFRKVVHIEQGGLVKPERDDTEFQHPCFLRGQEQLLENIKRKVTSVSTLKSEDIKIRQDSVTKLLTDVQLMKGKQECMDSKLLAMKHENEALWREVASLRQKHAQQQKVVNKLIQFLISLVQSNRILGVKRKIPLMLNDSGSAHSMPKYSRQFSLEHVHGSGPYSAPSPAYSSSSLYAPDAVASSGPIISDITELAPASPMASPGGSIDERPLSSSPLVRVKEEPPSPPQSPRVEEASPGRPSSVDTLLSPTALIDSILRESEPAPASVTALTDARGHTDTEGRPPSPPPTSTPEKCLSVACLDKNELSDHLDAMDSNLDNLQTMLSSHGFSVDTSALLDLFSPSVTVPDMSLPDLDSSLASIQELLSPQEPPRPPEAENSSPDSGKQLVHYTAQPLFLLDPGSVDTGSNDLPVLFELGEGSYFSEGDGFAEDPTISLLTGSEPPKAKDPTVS
ETV5, sequence (P41161 whole entry): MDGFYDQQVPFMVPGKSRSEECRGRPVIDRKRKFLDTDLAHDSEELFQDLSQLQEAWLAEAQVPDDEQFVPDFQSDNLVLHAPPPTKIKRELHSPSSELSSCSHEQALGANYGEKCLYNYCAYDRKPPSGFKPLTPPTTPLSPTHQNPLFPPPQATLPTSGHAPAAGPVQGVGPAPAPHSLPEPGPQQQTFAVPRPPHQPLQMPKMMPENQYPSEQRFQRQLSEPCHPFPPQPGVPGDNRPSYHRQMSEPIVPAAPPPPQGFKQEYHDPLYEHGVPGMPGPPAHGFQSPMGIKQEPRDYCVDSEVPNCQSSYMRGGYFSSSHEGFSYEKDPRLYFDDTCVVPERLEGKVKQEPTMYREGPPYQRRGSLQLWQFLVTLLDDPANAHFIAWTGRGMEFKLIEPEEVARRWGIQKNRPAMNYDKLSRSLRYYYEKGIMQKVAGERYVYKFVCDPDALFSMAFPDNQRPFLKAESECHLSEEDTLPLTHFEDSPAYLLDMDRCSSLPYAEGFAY

As for AACATG, the binding signal with FLI1 was 1.24 fold enrichment (6-mer frequency, TF over GST control); with ELK1 it was 1.21 fold enrichment (6-mer frequency, TF over GST control); with GABPA, 1.15 fold enrichment (6-mer frequency, TF over GST control); with ERG, 1.16 fold enrichment (6-mer frequency, TF over GST control); in the assay with ELF1, 1.22 fold enrichment (6-mer frequency, TF over GST control); with EHF it was 1.05 fold enrichment (6-mer frequency, TF over GST control). Moreover, the binding signal with SPI1 was 1.15 fold enrichment (6-mer frequency, TF over GST control); with SPIB, 1.16 fold enrichment (6-mer frequency, TF over GST control); with ELK3, 1.19 fold enrichment (6-mer frequency, TF over GST control); with FEV it was 1.1 fold enrichment (6-mer frequency, TF over GST control); with ETV5 it was 1.23 fold enrichment (6-mer frequency, TF over GST control); with HSF1, 1.1 fold enrichment (6-mer frequency, TF over GST control). Further, the binding signal is 1.28 fold enrichment (6-mer frequency, TF over GST control) with SPIC; 1.23 fold enrichment (6-mer frequency, TF over GST control) with ELF4; 1.25 fold enrichment (6-mer frequency, TF over GST control) in the assay with ELK4; 1.19 fold enrichment (6-mer frequency, TF over GST control) with ETV2; 1.26 fold enrichment (6-mer frequency, TF over GST control) with ELF3; 1.13 fold enrichment (6-mer frequency, TF over GST control) with ETV1.
